# Assay results published in PubChem BioAssay (NCI).
# Values joined by “and” are separate entries in the source; they are usually repeats but may differ in a detail not shown here. Identical values can stand only once. The panel holds about 83,000 compounds, 20% with a hit somewhere; the sample as a whole holds those more often.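 For each line, cells grew in 96-well plates with the test compound present at a single concentration for 48 hours.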 A number with no mark means an inactive call. Active and inactive are the calls of the source. How the source made its calls: active means growth percent below 10; inactive means the rest.
# Columns and labels:
# Experiment in all cases: NCI-60 one-dose screen, 48 h (100 = growth as untreated, 0 = no growth, -100 = all killed)
# HCT-15 colon = conditions: 10 µM unless noted
# SNB-75 CNS = conditions: 10 µM unless noted
# U251 CNS = conditions: 10 µM unless noted
# PC-3 prostate = conditions: 10 µM unless noted
# SK-MEL-5 melanoma = conditions: 10 µM unless noted
# UACC-62 melanoma = conditions: 10 µM unless noted
# LOX IMVI melanoma = conditions: 10 µM
# SK-MEL-28 melanoma = conditions: 10 µM unless noted
# SK-MEL-2 melanoma = conditions: 10 µM unless noted
# TK-10 renal = conditions: 10 µM unless noted
# ACHN renal = conditions: 10 µM unless noted
# CAKI-1 renal = conditions: 10 µM unless noted
# A498 renal = conditions: 10 µM unless noted
# CCRF-CEM leukemia = conditions: 10 µM unless noted
# MOLT-4 leukemia = conditions: 10 µM unless noted
# SNB-19 CNS = conditions: 10 µM unless noted
# EKVX NSCLC = conditions: 10 µM unless noted
# SN12C renal = conditions: 10 µM unless noted
# UO-31 renal = conditions: 10 µM unless noted
# HT29 colon = conditions: 10 µM unless noted
Structure (SMILES),growth (HCT-15 colon),growth (SNB-75 CNS),growth (U251 CNS),growth (PC-3 prostate),growth (SK-MEL-5 melanoma),growth (UACC-62 melanoma),growth (LOX IMVI melanoma),growth (SK-MEL-28 melanoma),growth (SK-MEL-2 melanoma),growth (TK-10 renal),growth (ACHN renal),growth (CAKI-1 renal),growth (A498 renal),growth (CCRF-CEM leukemia),growth (MOLT-4 leukemia),growth (SNB-19 CNS),growth (EKVX NSCLC),growth (SN12C renal),growth (UO-31 renal),growth (HT29 colon)
CCCCCCCCC(=O)OCCCC(CCC(CCC1CCCO1)OC(=O)CCCCCCCC)OC(=O)CCCCCCCC (stereo unspecified),103%,93.8%,106%,85.1%,102%,88.2%,98.6%,102%,103%,87.9%,107%,93.3%,110%,87.6%,117%,,,,,
CCCN(CCC)C(=O)c1ccc(C)cc1,100%,105%,85.5%,86.5%,92.2%,97.2%,,105%,,99.6%,102%,99.2%,27%,,101%,98.2%,89.2%,97.9%,94.1%,
CCOC(=O)C1=C(C(=O)c2ccccc2)C(c2cccc([N+](=O)[O-])c2)C(C(=O)c2ccccc2)=C(C(=O)OCC)N1,66.4%,88.4%,79.9%,86%,95.9%,70.2%,-57.6% (active),95.6%,105%,112%,88.4%,79.6%,104%,65%,52.2%,,,93.7%,,
O=[N+]([O-])c1ccc2c(c1)Cc1ccccc1-2,91%,88.9%,90.9%,,97.7%,91.6%,100%,110%,,,94.2%,99%,82.4%,,86.2%,94.9%,61.1%,101%,82.9%,
CC1OC(OC2C(OC3CCC4(C)C(CCC5(C)C4CC=C4C6CC(C)(C)CCC6(C(=O)O)CCC45C)C3(C)CO)OCC(O)C2O)C(O)C(O)C1O (stereo unspecified),,,,,,-94% [100 µM] (active) and -96.7% [100 µM] (active),,,,-92.1% [100 µM] (active) and -100% [100 µM] (active),,,,,,,,,,
CCOC(=O)c1c(C)[nH]c2ccc(O)cc12,109%,100%,97.3%,93.2%,101%,,97.1%,120%,97.9%,128%,110%,97.8%,111%,77.5%,105%,101%,98.3%,98.9%,72.3%,
COc1cc2c(c(OC)c1OC)-c1ccc(NCc3ccccc3)c(=O)cc1[C@@H](NC(C)=O)CC2,11.5%,32.9%,19%,,-25% (active),24.9%,21.2%,42.2%,19.2%,26%,28.8%,28.8%,-17.3% (active),10.1%,3.29% (active),64.2%,,20.3%,34.4%,
Cc1nnc(N/N=C/c2ccc([N+](=O)[O-])o2)[nH]c1=O,15.7%,42.3%,4.33% (active),,-24.3% (active),,11%,25.4%,7.95% (active),-10.2% (active),-50.8% (active),-23.3% (active),-1.71% (active),-21.9% (active),5.88% (active),11.6%,,13.8%,5.83% (active),
CCOc1cc(F)c([N+](=O)[O-])cc1[N+](=O)[O-],,64.5%,29.6%,,76.7%,78.2%,-44% (active),70.1%,50.4%,12.5%,12.7%,18.8%,101%,9.98% (active),9.18% (active),92.2%,101%,90.5%,45.4%,2.66% (active)
COc1cccc2c1C(=O)c1c(O)c3c(c(O)c1C2=O)C[C@@](O)(C(=O)CO)C[C@@H]3OC1CC(OC(C)=O)C(OC(C)=O)C(C)O1 (stereo partly specified),,-30.9% (active),-42.9% (active),5.51% (active),-100% (active),-87.8% (active),-75.4% (active),-8.16% (active),-0.534% (active),-36.3% (active),,-40.5% (active),-19.1% (active),-48.6% (active),-53.2% (active),-8.8% (active),30.5%,-6.25% (active),-38.2% (active),-59% (active)
